Data on 36 compounds can be found in PubChem BioAssay.

The source made the active and inactive calls.

One assay concerns PRMT1 (protein arginine N-methyltransferase 1). Kind of assay: PRMT1 binders on small-molecule microarrays, primary screen, biochemical, small-molecule microarray, 635 nm fluorescence (AID 1088).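 Note: binding of Prmt1 protein to compounds spotted on small-molecule microarray slides.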 As to conditions: small-molecule microarray binding, higher = more signal.
In turn, `CCOC(=O)NN=C1C[C@@H](O)[C@@H](O)[C@@H]2[C@@H]3C(=O)N(c4cccc(Oc5ccccc5)c4)C(=O)[C@@H]3CC[C@H]12` displayed a composite z-score of 0.626. On to `CCOC(=O)C1=NO[C@@]2(C=C(Br)C3(OCCCO3)[C@H]3O[C@H]32)C1`, for which the composite z-score is -0.481. Compound `CO[C@@H]1COC(=O)[C@H](CCSC)NC(=O)CC=C[C@@H](C)COC(=O)CCC[C@H]1C` registered a composite z-score of 1.55. `CCOC(=O)[C@H](Cc1ccccc1)NC(=O)CCC1CC(OC(=O)NCc2cccc3ccccc23)CC2(CCCC(COC(=O)NCCC(C)C)O2)O1` (stereo partly specified): the composite z-score was -0.923. On the same count and under the same terms, the figure for `CC[C@@H](c1ccccc1)n1c(=O)n2n(c1=O)[C@H]1[C@H](O)[C@@H]3O[C@@H]3C(=O)[C@H]1CC2` is 0.342; for `CCc1cc2c(nc1CC)CCN(CCC(C)=NO[C@H](C)c1cn([C@H](CO)Cc3ccccc3)nn1)C2` it is 1.05; for `CCOC(=O)[C@H](CC(C)C)NC(=O)CCC1CC(OC(=O)NCc2ccc3c(c2)OCO3)CC2(CCCC(COC(=O)NCC(c3ccccc3)c3ccccc3)O2)O1` (stereo partly specified) it is 0.915. Compound `CCOC(=O)CCN1C(=O)[C@H]2[C@H]3[C@H](O)[C@H](O)CC(=NOCC(C)C)[C@H]3CC[C@H]2C1=O` displayed a composite z-score of -0.309.

Compound `O=C1[C@H]2[C@H]3[C@H](O)[C@H](O)CC(=NOCc4ccccc4)[C@@H]3CC[C@H]2C(=O)N1C[C@@H]1CCCO1` returned a composite z-score of -0.423. Consider `CCOC(=O)[C@H](CC(C)C)NC(=O)CCC1CC(OC(=O)NCc2cccc3ccccc23)CC2(CCCC(COC(=O)NCC3CCCCC3)O2)O1` (stereo partly specified), for which the composite z-score was 1.47.

Turning to `CC(C)=CCCC(C)=CCON=C1C[C@@H](O)[C@@H](O)[C@@H]2[C@@H]3C(=O)N(c4cccc(Oc5ccccc5)c4)C(=O)[C@@H]3CC[C@@H]12`, the composite z-score turned out to be 0.355. Same read-out and setting: the figure for `O=C1[C@H]2[C@H]3[C@H](O)[C@H](O)CC(=NOC[C@@H](O)COCc4ccco4)[C@H]3CC[C@H]2C(=O)N1c1ccc(F)cc1F` is -0.012. Consider `COc1ccc(O[C@@H]2[C@H](O)CO[C@H]2C=Cc2ccccc2)cc1`, for which the composite z-score was determined as 0.619.

The compound `COC(=O)[C@@H]1CC[C@H](C)[C@@H](c2ccc(C)cc2)N1C(=O)c1ccc(C=NO[C@@H]2O[C@H](COC(C)=O)[C@@H](OC(C)=O)[C@H](OC(C)=O)[C@H]2OC(C)=O)cc1` displayed a composite z-score of 1.43. The same measure, in the same setting: to `CO[C@H]1COC(=O)[C@H](C)NC(=O)[C@@H](C)COC(=O)[C@H]2CCCN2C(=O)CC=C[C@H]1C` belongs 1.08; to `CC(C)=CCCC(C)=CCON=C1C[C@@H](O)[C@@H](O)[C@@H]2[C@@H]3C(=O)N(c4ccc(F)cc4F)C(=O)[C@@H]3CC[C@H]12`, 1.54; to `COc1cc(O)c(C(=O)C=Cc2ccc3c(c2)OCO3)c(OC)c1`, -0.825. Regarding `COc1ccc(O[C@H]2C=C[C@@H](c3ccccc3)O[C@@H]2CON=C2[C@H]3CCn4c(=O)n(-c5ccccc5)c(=O)n4[C@H]3[C@H](O)[C@@H]3O[C@H]23)cc1`, the composite z-score came to 1.3.

Take `COc1ccc(COC(=O)NN=C2C[C@@H](O)[C@@H](O)[C@@H]3[C@@H]4C(=O)N(Cc5ccccc5)C(=O)[C@@H]4CC[C@H]23)cc1`: the composite z-score was found to be 0.413.

In the case of `CO[C@H]1COC(=O)[C@@H](C)COC(=O)[C@@H](OCc2ccccc2)C=C[C@@H]1C`, the composite z-score was 0.0714. In turn, `COc1ccc(O[C@H]2C=C[C@@H](c3ccccc3)O[C@@H]2CON=C(C)CCN2CCc3nc(-c4ccccc4)c(-c4ccccc4)cc3C2)cc1` returned a composite z-score of 0.307. For `CCN1C(=O)[C@H]2[C@H]3[C@H](O)[C@H](O)CC(=O)[C@H]3CC[C@H]2C1=O`, the composite z-score stood at 0.288. `CCCNC(=O)OC[C@H]1O[C@H](CCON=C(C)C)C=C[C@@H]1Oc1ccc(OC)cc1` yielded a composite z-score of 0.612.

As for `CCOC(=O)NN=C1C[C@@H](O)[C@@H](O)[C@@H]2[C@@H]3C(=O)N(c4ccc(F)cc4F)C(=O)[C@@H]3CC[C@@H]12`, the composite z-score was -0.009. `C[n+]1ccc(-c2ccc(CO)cc2)cc1` displayed a composite z-score of 1.37.

System in a further assay: not listed separately
Kind of assay: yeast growth modulation, basal conditions, primary screen, YJM789 clinical isolate, OD600, 24 h (AID 1089).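 Note: growth of clinical yeast isolate S. cerevisiae YJM 789 seeded 1000 cells per well; test concentration not given here.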 As to conditions: S. cerevisiae YJM789 growth, higher = more signal, called active from +8 up or from −8 down.
With `CO[C@H]1COC(=O)CC=C[C@H](C)[C@@H](OC)COC(=O)[C@@H](C)NC(=O)CC=C[C@@H]1C`, the z-score was -1.02 (inactive). With `CCOC(=O)[C@H](Cc1ccccc1)NC(=O)OC1CC(CCC2CC(CC)=NO2)OC2(CCCC(COC(=O)NCCC(C)C)O2)C1` (stereo partly specified), the z-score was -0.764 (inactive). `CC(C)CON=C1C[C@@H](O)[C@@H](O)[C@@H]2[C@@H]3C(=O)N(c4ccc(F)cc4F)C(=O)[C@@H]3CC[C@H]12`: the z-score was -0.254 (inactive). As for `CC(C)(C)N1C(=O)[C@H]2[C@H]3[C@H](O)[C@H](O)CC(=NO[C@@H]4O[C@H](CO)[C@@H](O)[C@H](O)[C@H]4O)[C@H]3CC[C@H]2C1=O`, the z-score is 0.768 (inactive). Turning to `COC(=O)C=CCCc1coc(C=CCNC(=O)OC)n1`, the z-score was 0.339 (inactive). Consider `Cc1ccc(S(=O)(=O)OC[C@H]2CN3[C@H](c4ccc(Br)cc4)[C@@H](C)CC[C@H]3C(=O)O2)cc1`, for which the z-score is -0.855 (inactive).

Regarding `CO[C@@H]1COC(=O)[C@@H](C)NC(=O)CC=C[C@@H](C)[C@H](NS(=O)(=O)c2ccc(C)cc2)COC(=O)[C@H](C)NC(=O)CC=C[C@H]1C`, the z-score was -0.263 (inactive).

Take `COC(=O)[C@H](C)NC(=O)CCC1CC(OC(=O)NCc2ccc3c(c2)OCO3)CC2(CCCC(COC(=O)NCC3CCCCC3)O2)O1` (stereo partly specified): the z-score is 0.147 (inactive). For `C#CCCCON=C1C[C@@H](O)[C@@H](O)[C@@H]2[C@@H]3C(=O)N(C(C)(C)C)C(=O)[C@@H]3CC[C@H]12`, the z-score was -0.234 (inactive). On to `CCOC(=O)NN=C1C[C@@H](O)[C@@H](O)[C@@H]2[C@@H]3C(=O)N(C(C)(C)C)C(=O)[C@@H]3CC[C@H]12`, for which the z-score was 0.438 (inactive). As to `C[C@H]1COC(=O)[C@@H]2CCCN2C(=O)[C@@H](C)COC(=O)[C@H](Cc2ccccc2)NC1=O`, the z-score was -0.801 (inactive).

Turning to `CCOC(=O)NN=C1C[C@@H](O)[C@@H](O)[C@@H]2[C@@H]3C(=O)N(c4cccc(Oc5ccccc5)c4)C(=O)[C@@H]3CC[C@H]12`, the z-score is -1.57 (inactive). Still for that read-out and setting: to `CCOC(=O)C1=NO[C@@]2(C=C(Br)C3(OCCCO3)[C@H]3O[C@H]32)C1` belongs 0.74 (inactive); to `CO[C@@H]1COC(=O)[C@H](CCSC)NC(=O)CC=C[C@@H](C)COC(=O)CCC[C@H]1C`, -1.16 (inactive); to `CCOC(=O)[C@H](Cc1ccccc1)NC(=O)CCC1CC(OC(=O)NCc2cccc3ccccc23)CC2(CCCC(COC(=O)NCCC(C)C)O2)O1` (stereo partly specified), -1.04 (inactive). On to `CC[C@@H](c1ccccc1)n1c(=O)n2n(c1=O)[C@H]1[C@H](O)[C@@H]3O[C@@H]3C(=O)[C@H]1CC2`, for which the z-score was -0.0637 (inactive). `CCc1cc2c(nc1CC)CCN(CCC(C)=NO[C@H](C)c1cn([C@H](CO)Cc3ccccc3)nn1)C2`: the z-score is -0.563 (inactive). In the case of `CCOC(=O)[C@H](CC(C)C)NC(=O)CCC1CC(OC(=O)NCc2ccc3c(c2)OCO3)CC2(CCCC(COC(=O)NCC(c3ccccc3)c3ccccc3)O2)O1` (stereo partly specified), the z-score was 0.417 (inactive). For `CCOC(=O)CCN1C(=O)[C@H]2[C@H]3[C@H](O)[C@H](O)CC(=NOCC(C)C)[C@H]3CC[C@H]2C1=O`, the z-score was 0.199 (inactive). As to `O=C1[C@H]2[C@H]3[C@H](O)[C@H](O)CC(=NOCc4ccccc4)[C@@H]3CC[C@H]2C(=O)N1C[C@@H]1CCCO1`, the z-score is -0.857 (inactive).

On to `CCOC(=O)[C@H](CC(C)C)NC(=O)CCC1CC(OC(=O)NCc2cccc3ccccc23)CC2(CCCC(COC(=O)NCC3CCCCC3)O2)O1` (stereo partly specified), for which the z-score was -0.402 (inactive). For the compound `CC(C)=CCCC(C)=CCON=C1C[C@@H](O)[C@@H](O)[C@@H]2[C@@H]3C(=O)N(c4cccc(Oc5ccccc5)c4)C(=O)[C@@H]3CC[C@@H]12`, the z-score is 0.164 (inactive). Regarding `O=C1[C@H]2[C@H]3[C@H](O)[C@H](O)CC(=NOC[C@@H](O)COCc4ccco4)[C@H]3CC[C@H]2C(=O)N1c1ccc(F)cc1F`, the z-score is -3.68 (inactive). For `COc1ccc(O[C@@H]2[C@H](O)CO[C@H]2C=Cc2ccccc2)cc1`, the z-score is -2.63 (inactive). Take `COC(=O)[C@@H]1CC[C@H](C)[C@@H](c2ccc(C)cc2)N1C(=O)c1ccc(C=NO[C@@H]2O[C@H](COC(C)=O)[C@@H](OC(C)=O)[C@H](OC(C)=O)[C@H]2OC(C)=O)cc1`: the z-score was 1.26 (inactive).

`CO[C@H]1COC(=O)[C@H](C)NC(=O)[C@@H](C)COC(=O)[C@H]2CCCN2C(=O)CC=C[C@H]1C`: the z-score was -0.282 (inactive). Consider `CC(C)=CCCC(C)=CCON=C1C[C@@H](O)[C@@H](O)[C@@H]2[C@@H]3C(=O)N(c4ccc(F)cc4F)C(=O)[C@@H]3CC[C@H]12`, for which the z-score was -0.912 (inactive). In the case of `COc1cc(O)c(C(=O)C=Cc2ccc3c(c2)OCO3)c(OC)c1`, the z-score is 1.11 (inactive). Take `COc1ccc(O[C@H]2C=C[C@@H](c3ccccc3)O[C@@H]2CON=C2[C@H]3CCn4c(=O)n(-c5ccccc5)c(=O)n4[C@H]3[C@H](O)[C@@H]3O[C@H]23)cc1`: the z-score is -0.417 (inactive). As to `COc1ccc(COC(=O)NN=C2C[C@@H](O)[C@@H](O)[C@@H]3[C@@H]4C(=O)N(Cc5ccccc5)C(=O)[C@@H]4CC[C@H]23)cc1`, the z-score was -0.457 (inactive). The same measure, in the same setting: to `CO[C@H]1COC(=O)[C@@H](C)COC(=O)[C@@H](OCc2ccccc2)C=C[C@@H]1C` belongs 1.3 (inactive).

Turning to `COc1ccc(O[C@H]2C=C[C@@H](c3ccccc3)O[C@@H]2CON=C(C)CCN2CCc3nc(-c4ccccc4)c(-c4ccccc4)cc3C2)cc1`, the z-score was 0.549 (inactive). With `CCN1C(=O)[C@H]2[C@H]3[C@H](O)[C@H](O)CC(=O)[C@H]3CC[C@H]2C1=O`, the z-score was -0.955 (inactive). With `CCCNC(=O)OC[C@H]1O[C@H](CCON=C(C)C)C=C[C@@H]1Oc1ccc(OC)cc1`, the z-score was -0.578 (inactive). Same read-out and setting: to `CCOC(=O)NN=C1C[C@@H](O)[C@@H](O)[C@@H]2[C@@H]3C(=O)N(c4ccc(F)cc4F)C(=O)[C@@H]3CC[C@@H]12` belongs 0.517 (inactive); to `C[n+]1ccc(-c2ccc(CO)cc2)cc1`, -1.14 (inactive).
